# Laboratory results taken from PubChem BioAssay.
# Unmarked numbers belong to inactive results. No rule for the calls is given here.
# Target: L-lactate dehydrogenase (Plasmodium falciparum (isolate CDC / Honduras)) (UniProt Q27743)
# Assay: PfLDH activity inhibition – cell lysate, 3D7 strain, counter-screen for P. falciparum growth inhibition project (AID 2304);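 also: 0% = vehicle and 100% = reference inhibitor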
# Conditions: P. falciparum 3D7 crude extract, LDH APAD/NBT absorbance; at 2 µM; active compounds read high
# L-lactate dehydrogenase (Plasmodium falciparum (isolate CDC / Honduras)), sequence (Q27743 whole entry, looked up): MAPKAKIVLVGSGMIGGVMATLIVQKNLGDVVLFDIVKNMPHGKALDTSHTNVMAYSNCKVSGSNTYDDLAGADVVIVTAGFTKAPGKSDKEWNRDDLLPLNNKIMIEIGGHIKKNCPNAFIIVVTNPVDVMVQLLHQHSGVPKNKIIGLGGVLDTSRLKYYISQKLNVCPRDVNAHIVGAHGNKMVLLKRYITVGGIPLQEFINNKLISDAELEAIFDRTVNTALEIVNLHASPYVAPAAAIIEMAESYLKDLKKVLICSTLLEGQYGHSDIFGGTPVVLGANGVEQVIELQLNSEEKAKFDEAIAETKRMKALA
row,SMILES,inhibition
1,O=C(N[C@@H](Cc1ccccc1)C(=O)NC1CCCCC1)c1ccc(O)c(-c2ccc(Cl)c(Cl)c2)c1,1%
2,O=[N+]([O-])c1ccc2nc(Nc3cccc(C(F)(F)F)c3)c(Nc3cccc(C(F)(F)F)c3)nc2c1,-4%
3,C[C@H](Cc1ccc(CCc2ccc(C[C@@H](C)NC[C@H](O)c3cccc(Cl)c3)cc2)cc1)NC[C@H](O)c1cccc(Cl)c1,2%
4,COc1ccc2nccc([C@@H](O)CN3CCC(NCc4cc5ccccc5[nH]4)CC3)c2n1,3%
5,C=CCc1cccc(OC)c1OCCCON1C(N)=NC(N)=NC1(C)C,-1%
6,Cc1ccc2nc(-c3ccc(C=CC(=O)NC4CCN(Cc5ccccc5)CC4)cc3)[nH]c2c1,-1%
7,CCOc1c(OC)ccc2c1CCN(CCN1CCC(CNC(=O)c3ccc(-c4ccc(C#N)cc4)cc3)CC1)C2,7%
8,Nc1ncc(-c2ccc(F)cc2)c2ccc(-c3cccc(F)c3)cc12,3%
9,O=C(NCc1ccc(F)cc1)c1cc(Br)cc(N2CCN(c3ccncc3)CC2)c1,-2%
10,O=C(Nc1ccc(Cl)c(Cl)c1)N[C@H]1CCN(CCCCCNC(=O)[C@@H]2C[C@H]2c2ccc(Cl)c(Cl)c2)C1,3%
11,CCOC(=O)c1ccc(COc2ccc(C)nc2)cc1,-8%
12,CC(=O)Oc1cc(C(=O)Nc2ccc(Cl)cc2)cc2ccccc12,-3%
13,O=C(NC1CCN(c2ccnc3cc(Cl)ccc23)C1)c1ccccc1F (stereo unspecified),4%
14,COc1cccc2cc(C(=O)N[C@@H](CC(C)C)C(=O)N[C@H](/C=N/N3CCCC3=O)Cc3ccccc3)oc12,5%
15,O=c1cc(NCCCNCc2csc(Br)c2Sc2ccc(Cl)cc2)[nH]c2ccccc12,7%
16,CS(=O)(=O)Cc1ccc(Nc2nccc(NC3CCN(c4nccc(C(F)(F)F)n4)CC3)n2)cc1,-3%
17,CCOc1cc2c(cc1OCC)C(c1ccc(O)c(Cl)c1)NCC2 (stereo unspecified),4%
18,COc1cc(CN2CCC(C(=O)Nc3ccc(-c4cccc(C)c4)cc3)CC2)ccc1O,3%

row,SMILES,inhibition
1,CCCCCCn1c(Sc2ccc(C#N)c([N+](=O)[O-])c2)nnc1-c1ccc(N(C)C)cc1,7%
2,Cc1ccc(NC(=O)c2ccc(N3CCN(c4ccncc4)CC3)cc2)cc1F,-1%
3,Cc1cccc2[nH]c(-c3cccc(-c4ccc(CNCc5cccc(N)c5)cc4)c3)nc12,-3%
4,O=C1OC2(CN1CC1CCN(Cc3ccc(O)c(Cl)c3)CC1)c1ccccc1-c1ccccc12,0%
5,CCCN(Cc1nnc(-c2cccs2)o1)C(=O)CSc1nnnn1-c1ccc(C)c(C)c1,0%
6,CCN1C(=O)N(CCC(C)C)C2(CCN(Cc3ccc(OC)cc3O)CC2)C1=O,4%
7,COc1ccc2c(NN=Cc3cccc([N+](=O)[O-])c3)cc(C)nc2c1,-6%
8,Cn1cncc1C(=O)Nc1cccc(-c2cccc(-c3nc4ccc(C(F)(F)F)cc4[nH]3)c2)c1,0%
9,N#Cc1ccc(-c2ccc(OCC(O)CN3CCCN(C(=O)C(c4ccc5c(c4)OCO5)N4CCN(C/C=C/c5ccccc5)CC4)CC3)cc2)cc1 (stereo unspecified),3%
10,COC(=O)c1ccc2nc(-c3ccc(/C=C/C(=O)NC4CCN(Cc5ccccc5)CC4)cc3)[nH]c2c1,-5%
11,CC(=O)Nc1nnc(SCc2c(C)cc(C(C)(C)C)cc2C)s1,-4%
12,O=C(Cc1ccccc1)NC(CCN1CCC(N(C2CC2)S(=O)(=O)c2cccc(C(F)(F)F)c2)CC1)c1ccc(Cl)c(Cl)c1 (stereo unspecified),6%
13,CN(C)c1ccc(-c2csc(C(=O)NC3CCN(CCC(C)(C)C)C3)c2)cc1 (stereo unspecified),2%
14,Cc1ccc(CNC(=O)[C@H](Cc2ccccc2)Nc2cc(C)nc(Nc3ccccc3)n2)cc1,1%
15,CCOC(=O)c1cccc(N/C(N)=N/c2nc(C)cc(NCCc3ccccc3)n2)c1,-6%
16,Cc1cccc2[nH]c(-c3ccc(-c4ccc(NC(=O)NCc5ccccc5)cc4)s3)nc12,5%
17,COc1cccc(NC(=O)Nc2ccc(C)c(-c3ccc(C(=O)Nc4ccncc4)cc3)c2)c1,1%
18,Cc1ccc(O)c(-c2cc(C(=O)Nc3ccc(S(=O)(=O)N4CCCC(C)C4)cc3)[nH]n2)c1 (stereo unspecified),-2%
